Shown are actives, neighbours in structure and some others; about 3.6% of the full set was active somewhere.
LGR2 antag = inhibitors of bursicon-induced Drosophila LGR2 receptor cAMP signaling | inhibition, % at 9.99 µM | HEK293 LGR2, CRE-luciferase, bursicon-stimulated, 4 h | hit rate 0.35% among 380,000;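 active = drop in luminescence signal, shown as inhibition above about 50% in the replicate tests, limit read from the data, passing the limit was not always enough; inconclusive = probably only some replicates passing the limit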;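 also: agonist challenge used bursicon conditioned medium at about half maximal strength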
HSF1 inh = HSF1 inhibition; NIH3T3-HGL HSE-luciferase, MG132-induced, luminescence 8 h; stronger effect = lower value; activity change, negative = inhibition, % at 7.5 µM (by protocol); hit rate 0.77% among 300,000; AID 2098;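 active = more than half of replicate wells show activity change below -50%, luminescence cut by over half; inconclusive = some wells, but at most half, below -50%; inactive = no replicate well below -50%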;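 also: luciferase reports HSF-1 transcriptional activity via heat shock element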
TROY NFkB inh = blocks TROY-dependent signaling in reporter cells; hit rate 0.98% among 360,000; Q293 LMP1-TROYcd NF-kB luciferase reporter, 4 h; AID 1347056; inhibition, % at 10 µM;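 active = compounds whose plate-normalised and pattern-corrected inhibition of the luciferase reporter signal at the single screening dose is 50% or more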
TWEAK-Fn14 inh = inhibitors of TWEAK-Fn14 interaction signaling; TWEAK-stimulated Fn14 reporter cells, luciferase luminescence, 8 h; inhibition, % at 10 µM; hit rate 2% among 360,000; AID 1159606; in the data active = inhibition above about 50%
HSF-1 act = increases HSF-1 driven luciferase reporter signal; NIH3T3-HGL HSF-1 luciferase reporter, MG132, 8 h; 100% = twice DMSO control signal; activation, % at 9 µM; hit rate 1.7% among 300,000;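 active = mean replicate activation of at least 50% with a set share of replicates each reaching 50%; inconclusive = only one of those two conditions met; inactive = mean below 50% and too few replicates reaching it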
LMP1 NFkB inh = reduces LMP1-driven NF-kappaB luciferase signal | LMP1-induced NF-kappaB luciferase reporter cells, luminescence | inhibition, % at 12.5 µM | hit rate 0.69% among 350,000 | AID 504558; in the data active = inhibition above about 41%; inconclusive = no clear call, values can overlap the other calls
Numbers stand for hits; . = inactive; ? = inconclusive; / = not tested or not shown.

SMILES | LGR2 antag | HSF1 inh | TROY NFkB inh | TWEAK-Fn14 inh | HSF-1 act | LMP1 NFkB inh
Cc1cc2oc(=O)cc(Cn3ncc(Cl)c(Cl)c3=O)c2cc1Cl | / | . | 83 | 80 | 81 | .
CCSc1n[nH]c2nc3c(c(=O)n12)C1(CCCCC1)Cc1ccccc1-3 | . | . | 52 | . | . | .
C[C@@H]1CN([C@@H](C)CO)C(=O)c2cccc(NC(=O)c3cnccn3)c2O[C@H]1CN(C)Cc1ccc(Cl)c(Cl)c1 | . | / | / | / | / | /
CC(C)C(=O)NC(c1ccco1)c1ccc2cccnc2c1O (stereo unspecified) | ? | / | . | . | / | .
COc1c(Br)cc([N+](=O)[O-])c(OC)c1C(=O)NC(=O)Nc1cc(Cl)cc(Cl)c1 | / | . | 52 | . | . | .
Cc1ccccc1C(=O)NC(=S)Nc1sc2c(c1C#N)CCC(C)C2 (stereo unspecified) | / | . | . | . | . | .
Cc1ccccc1-c1cnc2c(c1)C(=O)N([C@@H](C)CO)C[C@@H](C)[C@H](CN(C)C(=O)c1cccnc1)O2 | . | / | / | / | / | /
COC(=O)Nc1sc2c(c1C(=O)NCc1ccco1)CCC2 | . | . | . | . | . | .
O=C(C[C@H]1C[C@H](C(=O)N2CCCCC2)[C@@]2(CCc3ccccc3)c3[nH]c4ccc(Cl)cc4c3CCN2C1=O)NCCCn1ccnc1 | . | / | 55 | . | / | .
COc1ccc(-c2ccc3c(c2)O[C@H](CN(C)C(C)=O)[C@H](C)CN([C@H](C)CO)S3(=O)=O)cc1 | . | / | / | / | / | /
C[C@]12CC[C@@H]3c4ccc(O)cc4CC[C@H]3[C@@H]1CC[C@@H]2O | / | . | . | . | . | .
Cc1ccc2c(COC(=O)c3ccc(NC(=O)CC#N)cc3)cc(=O)oc2c1C | . | . | . | . | 56 | .
CCCCn1c(=O)[nH]c(=O)c2c1nc(Cn1ncc(Cl)c(Cl)c1=O)n2CCC | . | -93.0 | 70.8 | 93.8 | . | .
CCNc1ccccc(C(=O)/C=C/c2ccc3c(c2)OCO3)c1=O | / | . | . | . | 71.7 | .
Cc1ccc(S(=O)(=O)NC2c3cccc4cccc(c34)C2Sc2nc(C)cc(C)n2)cc1 (stereo unspecified) | . | . | . | . | . | .
CCC(C)c1ccc(O)c(NC(=S)NC(=O)c2cccnc2)c1 (stereo unspecified) | . | . | . | . | 72 | .
CCC(=O)N1C[C@H](C)[C@H](OC)CN(C)C(=O)c2cc(NC(=O)NC(C)C)ccc2OC[C@H]1C | . | / | / | / | / | /
Fc1ccc(-[n+]2nc(Nc3ccccc3)sc2-c2c(Cl)cccc2Cl)cc1 | 71 | . | . | . | . | .
Nc1ccc2ccc(O)cc2c1 | . | / | . | . | / | .
COc1ccc2cc3cc(C(=O)NCCN4CCc5ccccc5C4)sc3nc2c1 | . | . | . | . | 74 | .
CC(C)NC(=O)N(C)C[C@@H]1Oc2ccc(NC(=O)Nc3ccc(F)cc3)cc2CC(=O)N([C@H](C)CO)C[C@@H]1C | . | / | / | / | / | /
Cc1nn(CCc2nn[nH]n2)c2nc(-c3ccc(C4CCCCC4)cc3)cc(C(F)(F)F)c12 | . | . | 56 | . | . | .
Brc1ccc(CSc2nnc3ccccn23)cc1 | . | . | . | . | 58 | .
O=C(Nc1ccon1)c1ccc(N2CCCCC2)c([N+](=O)[O-])c1 | . | . | . | . | . | .
O=C(CNc1cccc2ccccc12)N/N=C/c1ccc([N+](=O)[O-])o1 | . | . | . | 56 | . | .
SMILES | LGR2 antag | HSF1 inh | TROY NFkB inh | TWEAK-Fn14 inh | HSF-1 act | LMP1 NFkB inh
c1ccc(-n2nnc3c(N4CCOCC4)ncnc32)cc1 | 83 | . | . | 87 | . | 53
COc1ccccc1C(=O)Nc1ccccc1N1CCOCC1 | . | . | . | . | . | .
COc1ccccc1-c1nnc(-c2ccc(N3CCOCC3)cc2)o1 | / | . | . | . | 59 | .
O=C(CSc1nnc(SCc2ccccc2Cl)s1)N/N=C/c1c[nH]c2ccccc12 | . | . | . | 64 | . | .
CCC1Oc2ccc(C)cc2N(CC(=O)N(Cc2cccnc2)Cc2cccc(F)c2)C1=O (stereo unspecified) | / | . | . | . | . | .
O=c1/c(=C/c2ccc(O)c([N+](=O)[O-])c2)sc2nc3ccccc3n12 | . | / | . | . | / | .
C[C@H]1O[C@@H](O[C@H]2[C@@H](O)C[C@H](O[C@H]3[C@@H](O)C[C@H](O[C@H]4CC[C@@]5(C)[C@H](CC[C@@H]6[C@@H]5C[C@@H](O)[C@]5(C)[C@@H](C7=CC(=O)OC7)CC[C@]65O)C4)O[C@@H]3C)O[C@@H]2C)C[C@H](O)[C@@H]1O | 84.5 | . | 52.5 | 68.6 | . | 81.5
Nc1cccc(C#Cc2ccc3c(=O)c4ccccc4oc3c2)c1 | / | / | . | . | / | .
C[C@H]1CCCCO[C@H](CN(C)CC2CCCCC2)[C@@H](C)CN([C@@H](C)CO)C(=O)c2cc(NC(=O)c3ccncc3)ccc2O1 | . | / | / | / | / | /
Cc1cccc2cc(/C=N/NC(=O)c3ccccc3O)c(Cl)nc12 | / | . | 56.5 | . | . | .
O=C(COc1cccc(C(F)(F)F)c1)NNC(=O)c1ccc(=O)[nH]c1 | . | / | . | . | / | 72
Cc1ccc(C(=O)n2nnc3ccccc32)cc1 | / | . | / | / | . | /
COc1ccc(/C(N)=N/OC(=O)CN(C)S(=O)(=O)c2ccc(C)cc2)cc1 | . | / | . | 68 | / | .
CCc1ccc2[nH]c(=O)c(CN(CCCN3CCOCC3)C(=O)Nc3ccc(Cl)cc3)cc2c1 | . | . | . | . | . | .
CCCCNC(=S)NNc1c(Cl)cc(Cl)cc1Cl | . | -72 | . | . | . | .
CO[C@H]1CN(C)C(=O)c2ccc(NC(C)=O)cc2OC[C@@H](C)N(C(=O)C2CC2)C[C@H]1C | . | / | / | / | / | /
c1coc(C2=NC(c3ccco3)C(c3ccco3)N2)c1 (stereo unspecified) | / | / | . | 64 | / | .
C[C@@H]1CN([C@H](C)CO)C(=O)c2cc(C#Cc3ccncc3)cnc2O[C@H]1CN(C)CC1CCCC1 | . | / | / | / | / | /
COc1ccc(N=Cc2nc(-c3ccco3)oc2O)cc1 | / | . | . | . | . | .
Cc1ccc2c(COC(=O)C3=COCCO3)cc(=O)oc2c1 | / | . | . | 81 | . | .
CN1/C(=C\C(=O)c2cncc(Br)c2)C(C)(C)c2ccccc21 | . | . | . | 56 | . | .
COc1ccc(Nc2c(-c3ccco3)nc3ccc(C)cn23)cc1 | . | . | . | . | . | .
Cc1cccc(NC(=O)/C=C/c2ccc(Cl)cc2)n1 | . | . | . | . | 67.3 | .
CC(/C=N\NC(=O)c1cc(C)oc1C)=C\c1ccccc1 | . | -52.1 | . | . | . | .
Cc1ccc(O)c(C(=O)C=Cc2ccccc2)c1 | . | / | . | 53.9 | / | .
C(=N\Nc1nc(-c2ccccc2)cs1)/c1ccncc1 | . | . | . | . | . | .
O=C(Nc1ccccc1)c1ccc2nc(-c3ccco3)c(-c3ccco3)nc2c1 | . | . | . | . | 55.5 | .
O=C(Nc1ccc(S(=O)(=O)N2CCCCCC2)cc1)c1[nH]ncc1[N+](=O)[O-] | . | . | . | . | 107 | .
COc1ccccc1NS(=O)(=O)c1cc(NC(=O)c2ccc(Cl)nc2)ccc1Cl | . | . | 72 | 102 | . | .
COc1ccccc1S(=O)(=O)Nc1ccc2c(c1)C(=O)N(C)C[C@@H](OC)[C@@H](C)CN[C@H](C)CO2 | . | / | / | / | / | /
